We go through 21 compounds from ChEMBL document CHEMBL3988442, “University of Dundee, Small-Polar-MMV Screening Library” (2021).

In the assay the target is T1, Aspartate--tRNA(Asp/Asn) ligase (Mycobacterium tuberculosis (strain ATCC 25618 / H37Rv)) (UniProt P9WFW3).
T1 sequence (whole entry): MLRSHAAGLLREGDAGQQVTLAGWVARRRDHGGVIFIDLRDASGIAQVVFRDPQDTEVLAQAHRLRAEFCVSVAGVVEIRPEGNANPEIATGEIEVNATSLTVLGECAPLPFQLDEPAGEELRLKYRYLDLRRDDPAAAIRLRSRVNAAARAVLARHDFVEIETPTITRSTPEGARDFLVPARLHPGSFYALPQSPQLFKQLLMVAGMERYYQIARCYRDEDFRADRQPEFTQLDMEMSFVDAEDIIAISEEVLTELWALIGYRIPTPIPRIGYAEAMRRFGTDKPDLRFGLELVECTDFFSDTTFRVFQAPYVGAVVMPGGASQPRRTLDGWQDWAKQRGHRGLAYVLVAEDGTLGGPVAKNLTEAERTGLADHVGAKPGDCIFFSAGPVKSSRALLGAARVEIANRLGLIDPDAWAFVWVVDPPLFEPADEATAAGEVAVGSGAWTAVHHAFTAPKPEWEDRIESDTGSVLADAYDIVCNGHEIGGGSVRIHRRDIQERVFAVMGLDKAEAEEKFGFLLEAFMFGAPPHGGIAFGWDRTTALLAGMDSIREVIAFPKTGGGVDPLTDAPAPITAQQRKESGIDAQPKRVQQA
The assay can be described thus: Assay for Asp RNA synthetase-1 from Mycobacterium tuberculosis. The assay is classed as functional. As to conditions: 30 µM. Details: scale not given: in the data most compounds retested in dose-response had high values.
For `c1cnnc(NCC2CN(Cc3cccc4c3OCCO4)CCO2)c1` (stereo unspecified), the Percent Effect was -1.18%.

For the compound `O=C(NCC1CCOC1)c1csc(-c2cccc(Cl)c2)n1` (stereo unspecified), the Percent Effect is 0.759%.

Regarding `COc1ccc2c(c1)CCN(CCC(=O)O)CC2`, the Percent Effect came out at 3.94%. Then `Cc1ccccc1CSc1nc(N)cc(N2CCOC(C(N)=O)C2)n1` (stereo unspecified), with 3.12%. With `Cc1ccc2c(n1)N(C)CCN(C(=O)C1CC1)C2` the figure was 9.78%; with `Fc1cc(CNCc2ccc3c(c2)CCO3)ccc1N1CCOCC1`, -1.01%; with `CC(C)N1CCC(CNCc2c[nH]nc2C(C)(C)C)C1` (stereo unspecified), 7.32%.

As for `CCN(CC1CCOC1)C(=O)Nc1ccc(N2CCCC2)nc1` (stereo unspecified), the Percent Effect came to 0.3%.

Take `CC(C)C(C(=O)N1CCN(c2ccncc2)CC1)n1cncn1` (stereo unspecified): the Percent Effect stood at 7.82%. With `CC(C)Cc1cc(C(=O)NCCc2ccc(S(C)(=O)=O)cc2)[nH]n1` the figure was 3.53%; with `Cc1nccn1CC1CCCN1S(=O)(=O)Cc1ccccc1F` (stereo unspecified), 1.06%. In the case of `Cc1nccn1-c1cc(CNC(=O)c2ccccn2)ccn1`, the Percent Effect was determined as 8.28%. With `O=C(c1ccccn1)N1Cc2nccn2CC(COc2cccnc2)C1` (stereo unspecified) the figure was 3.15%; with `O=C(CCc1cccnc1)N(Cc1ccsc1)CC1CCCO1` (stereo unspecified), -1.24%; with `CC(NC(=O)CCCOc1ccccc1)c1nnc2n1CCCCC2` (stereo unspecified), 4.5%.

For `COCCOc1ccc(NC(=O)N2CCCC2c2cc(C)no2)cn1` (stereo unspecified), the Percent Effect was -5.36%. Turning to `Cc1nn(C)c(Cl)c1CNCc1cccnc1N1CCN(C)CC1`, the Percent Effect is -1.56%. Regarding `CC(C)c1n[nH]c(C2CN(Cc3nnc(C4CC4)o3)CCO2)n1` (stereo unspecified), the Percent Effect was -2.26%. Then `CC(=O)N(Cc1noc(C2CC2)n1)C1CCN(Cc2cccnc2)C1` (stereo unspecified), with -2.42%; and `CC(NC(=O)NCc1ccc(Cl)s1)c1ccccn1` (stereo unspecified), with -0.451%; and `COc1cccc(CNC(CN2CCN(C)CC2)c2ccccc2)c1` (stereo unspecified), with 3.94%.
